Assay results taken from PubChem BioAssay.
Calls of active or inactive are those of the source. Rule as the data show it, unless noted: active = response above about 15%; inactive = the rest.

How the values were obtained:
[1] = hit retest on RPL19A-GFP reporter strain – cell-based, S. cerevisiae, flow cytometry, cherry picks, mother/daughter gates, confirmation (AID 2270;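 active = GFP response below 50% of the DMSO control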); conditions: 3 h, at 10 µM, stronger effect = lower value, 100 = same GFP as DMSO wells
[2] = yeast TOR pathway reporter LAP4-GFP change – cell-based, cherry picks, flow cytometry, mother/daughter gates, confirmation (AID 2271;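 active = GFP response above 150% of the DMSO control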;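 also: ratio of sample to DMSO plate mean so 100% equals DMSO level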); conditions: S. cerevisiae LAP4-GFP strain, 3 h, at 10 µM, stronger effect = higher value, 100 means same as DMSO control
[3] = TOR pathway reporter MEP2-GFP, retest of hits – S. cerevisiae, flow cytometry GFP, cherry picks, confirmation (AID 2272;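 active = GFP response above 150% of the DMSO control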;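 also: ratio of well signal to plate DMSO mean so 100% equals DMSO level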); conditions: S. cerevisiae MEP2-GFP strain, 3 h, at 10 µM, stronger effect = higher value
[4] = yeast AGP1-GFP fluorescence change, single-dose – cell-based, flow cytometry, S. cerevisiae, cherry picks, confirmation (AID 2273;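 active = GFP response above 150% of the DMSO level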;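 also: median GFP channel fluorescence over the whole cell population gate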); conditions: S. cerevisiae AGP1-GFP strain, 3 h, at 10 µM
[5] = TOR pathway CIT2 reporter hit retest – S. cerevisiae, GFP fusion, cherry picks, mother/daughter gates, confirmation (AID 2274;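 active = GFP response above 150% of the DMSO level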); conditions: S. cerevisiae CIT2-GFP strain, flow cytometry, 3 h, at 10 µM, stronger effect = higher value
[6] = reduced mouse 2C T cell binding to pMHC/ICAM-1 vesicles – MLPCN validation set, flow cytometry, LFA-1/ICAM-1 modulator project, pilot screen (AID 2523;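 active = response below a set limit, under 55% cells CD8-positive and vesicle-bound, and CD8 cells' 90th-percentile brightness under 279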;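 as to vesicle binding response: mean PE anti-B7-1 fluorescence of CD8+ cells relative to row control; 100% = QL9-loaded vesicles with DMSO vehicle in the same plate row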); conditions: 2C mouse CD8+ T cells, at 7 µM, stronger effect = lower value; double positive events: measured here: CD8+/vesicle+ event percentage
[7] = target: Integrin beta-1 (Homo sapiens) + Integrin alpha-4 (Homo sapiens) (UniProt P13612+P05556); assay: alpha4beta1 integrin LIBS antibody binding reduction – U937 cells, HUTS-21 mAb, flow cytometry, validation set, VLA-4 allosteric modulator project, pilot screen (AID 2674;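 active = inhibition above 50%, about 3 SD of the validation set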;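 also: antibody binding induced by the VLA-4 ligand LDV present at three times its Kd; 0% = LDV ligand with antibody and no compound and 100% = antibody without LDV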); conditions: HUTS-21 LIBS mAb binding, at 6.7 µM, stronger effect = higher value, binding induced by LDV ligand
Chain of Integrin beta-1 (Homo sapiens) + Integrin alpha-4 (Homo sapiens) (P05556 whole entry, looked up): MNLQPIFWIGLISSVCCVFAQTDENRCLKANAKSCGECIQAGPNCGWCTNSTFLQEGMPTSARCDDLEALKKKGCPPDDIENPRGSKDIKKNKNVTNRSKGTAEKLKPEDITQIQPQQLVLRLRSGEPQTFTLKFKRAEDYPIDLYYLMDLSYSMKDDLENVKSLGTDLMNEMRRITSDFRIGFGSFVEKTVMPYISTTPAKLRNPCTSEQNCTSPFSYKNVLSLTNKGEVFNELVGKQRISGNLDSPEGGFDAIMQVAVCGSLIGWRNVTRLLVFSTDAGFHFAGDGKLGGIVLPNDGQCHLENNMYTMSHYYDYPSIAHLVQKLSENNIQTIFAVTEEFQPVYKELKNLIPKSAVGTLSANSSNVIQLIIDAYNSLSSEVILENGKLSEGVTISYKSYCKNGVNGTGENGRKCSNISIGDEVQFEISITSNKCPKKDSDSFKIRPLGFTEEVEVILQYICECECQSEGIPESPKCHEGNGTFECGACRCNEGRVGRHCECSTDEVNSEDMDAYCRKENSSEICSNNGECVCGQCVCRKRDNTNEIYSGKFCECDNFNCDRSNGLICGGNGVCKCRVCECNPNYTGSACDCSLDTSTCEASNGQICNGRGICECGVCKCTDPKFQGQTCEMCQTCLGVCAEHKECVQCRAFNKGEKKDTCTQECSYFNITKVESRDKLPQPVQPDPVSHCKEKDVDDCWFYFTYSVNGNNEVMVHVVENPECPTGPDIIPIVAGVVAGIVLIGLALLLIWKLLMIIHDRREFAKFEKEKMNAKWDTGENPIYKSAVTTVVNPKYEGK
Chain of Integrin beta-1 (Homo sapiens) + Integrin alpha-4 (Homo sapiens) (P13612 whole entry, looked up): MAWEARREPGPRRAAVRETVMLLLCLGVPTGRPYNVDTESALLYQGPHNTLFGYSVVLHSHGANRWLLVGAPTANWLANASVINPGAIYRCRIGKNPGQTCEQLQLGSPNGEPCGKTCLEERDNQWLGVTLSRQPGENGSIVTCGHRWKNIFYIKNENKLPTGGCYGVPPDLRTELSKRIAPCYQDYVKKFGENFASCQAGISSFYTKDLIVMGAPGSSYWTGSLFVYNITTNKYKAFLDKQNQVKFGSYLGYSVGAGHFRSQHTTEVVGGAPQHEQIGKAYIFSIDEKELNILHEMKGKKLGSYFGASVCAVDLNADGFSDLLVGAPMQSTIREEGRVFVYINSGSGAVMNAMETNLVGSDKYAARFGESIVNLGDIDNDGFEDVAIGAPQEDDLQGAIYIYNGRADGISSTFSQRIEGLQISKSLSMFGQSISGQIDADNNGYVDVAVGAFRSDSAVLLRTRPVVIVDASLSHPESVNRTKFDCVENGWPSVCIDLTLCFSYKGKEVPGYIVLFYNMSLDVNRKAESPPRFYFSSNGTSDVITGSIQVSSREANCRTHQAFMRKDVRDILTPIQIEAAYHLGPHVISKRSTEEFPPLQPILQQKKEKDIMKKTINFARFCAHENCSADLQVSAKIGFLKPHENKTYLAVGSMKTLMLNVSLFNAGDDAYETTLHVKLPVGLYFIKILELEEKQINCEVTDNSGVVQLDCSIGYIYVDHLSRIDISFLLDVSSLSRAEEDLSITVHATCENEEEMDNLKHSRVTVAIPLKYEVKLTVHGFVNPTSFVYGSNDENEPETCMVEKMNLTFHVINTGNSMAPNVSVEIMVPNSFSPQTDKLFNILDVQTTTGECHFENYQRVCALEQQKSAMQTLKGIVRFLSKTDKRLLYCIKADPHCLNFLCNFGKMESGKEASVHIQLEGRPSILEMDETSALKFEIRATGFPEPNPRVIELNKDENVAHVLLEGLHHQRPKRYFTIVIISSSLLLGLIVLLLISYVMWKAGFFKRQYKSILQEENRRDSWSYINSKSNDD

[8] = calorie-restriction mimetic ROS inhibitors, yeast – validation compound set, pilot screen (AID 2706;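 active = superoxide response below 65% of plate, a cut near 3 SD across the whole screen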;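 also: yeast exposed to compound for one week at 30 degrees C before staining; 100% = mean of all compound wells on the same plate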); conditions: S. cerevisiae aging, superoxide DHE fluorescence; at 10 µM, stronger effect = lower value
[9] = target: Beta-adrenergic receptor kinase 1 (Homo sapiens) (UniProt P25098); assay: GRK2 binders displacing RNA aptamer, biochemical, validation, human GRK2, bead flow cytometry (AID 488806;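 active = aptamer binding inhibition above 30%, about 3 SD of noise from non-fluorescent compounds; inactive = inhibition at or below 30%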); conditions: bead-bound GRK2, FAM-aptamer displacement, at 10 µM, stronger effect = higher value
Chain of Beta-adrenergic receptor kinase 1 (Homo sapiens) (P25098 whole entry, looked up): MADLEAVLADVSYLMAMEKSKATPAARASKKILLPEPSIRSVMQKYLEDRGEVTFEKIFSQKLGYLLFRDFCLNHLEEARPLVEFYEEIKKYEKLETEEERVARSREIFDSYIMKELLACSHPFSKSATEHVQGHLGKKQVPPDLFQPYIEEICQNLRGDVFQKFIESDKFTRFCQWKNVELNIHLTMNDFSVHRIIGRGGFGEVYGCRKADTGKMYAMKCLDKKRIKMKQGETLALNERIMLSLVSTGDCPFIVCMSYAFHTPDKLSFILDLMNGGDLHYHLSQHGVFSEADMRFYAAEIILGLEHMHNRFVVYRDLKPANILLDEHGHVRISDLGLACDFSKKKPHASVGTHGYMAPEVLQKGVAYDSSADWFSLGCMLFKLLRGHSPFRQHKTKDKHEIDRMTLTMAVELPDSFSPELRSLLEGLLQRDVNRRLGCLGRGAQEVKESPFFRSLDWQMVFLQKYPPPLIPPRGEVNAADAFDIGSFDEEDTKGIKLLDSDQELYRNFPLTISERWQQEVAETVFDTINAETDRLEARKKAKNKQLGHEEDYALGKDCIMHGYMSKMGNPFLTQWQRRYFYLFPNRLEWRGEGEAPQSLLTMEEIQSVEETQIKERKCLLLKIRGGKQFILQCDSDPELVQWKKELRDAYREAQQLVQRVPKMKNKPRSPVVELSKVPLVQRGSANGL

[10] = target: Beta-2 adrenergic receptor (Homo sapiens) (UniProt P07550); assay: agonist-induced loss of surface beta2AR – cell-based, FAP fluorogen, flow cytometry, validation set, pilot screen (AID 504459;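 active = percent response above 42, roughly 3 SD of non-fluorescent test compounds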;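 also: agonist-driven loss of surface beta2AR via internalization measured by FAP dye flow cytometry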); conditions: Am2.2-beta2AR cells, at 10 µM, stronger effect = higher value
Chain of Beta-2 adrenergic receptor (Homo sapiens) (P07550 whole entry, looked up): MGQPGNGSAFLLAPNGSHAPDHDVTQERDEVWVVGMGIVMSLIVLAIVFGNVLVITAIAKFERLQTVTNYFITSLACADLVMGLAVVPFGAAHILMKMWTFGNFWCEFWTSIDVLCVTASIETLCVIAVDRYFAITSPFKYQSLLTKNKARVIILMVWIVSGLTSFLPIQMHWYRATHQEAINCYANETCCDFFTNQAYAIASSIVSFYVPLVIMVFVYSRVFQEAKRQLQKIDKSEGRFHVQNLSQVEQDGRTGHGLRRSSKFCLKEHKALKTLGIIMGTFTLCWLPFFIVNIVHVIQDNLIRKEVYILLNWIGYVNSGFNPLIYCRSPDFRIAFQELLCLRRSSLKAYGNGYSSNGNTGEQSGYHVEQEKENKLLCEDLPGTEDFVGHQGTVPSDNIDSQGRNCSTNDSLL

[11] = target: AP-2 complex subunit beta (Homo sapiens) (UniProt P63010); assay: beta-arrestin/AP2 interaction blockers – biochemical, validation set, GST-AP2 beads, flow cytometry, pilot screen (AID 504541;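 active = inhibition above 54%, about 3 SD of non-fluorescent compounds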;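 also: AP2 carries R879A mutation and is captured from E. coli lysate; bead-bound FITC arrestin peptide fluorescence measuring arrestin peptide binding to AP2; 0% = DMSO wells and 100% = excess unlabeled arrestin peptide control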); conditions: FITC arrestin peptide, at 10 µM, stronger effect = higher value, AP2 beta2 appendage fragment, R879A mutant
Chain of AP-2 complex subunit beta (Homo sapiens) (P63010 whole entry, looked up, the tested form may be a part, one chain of several): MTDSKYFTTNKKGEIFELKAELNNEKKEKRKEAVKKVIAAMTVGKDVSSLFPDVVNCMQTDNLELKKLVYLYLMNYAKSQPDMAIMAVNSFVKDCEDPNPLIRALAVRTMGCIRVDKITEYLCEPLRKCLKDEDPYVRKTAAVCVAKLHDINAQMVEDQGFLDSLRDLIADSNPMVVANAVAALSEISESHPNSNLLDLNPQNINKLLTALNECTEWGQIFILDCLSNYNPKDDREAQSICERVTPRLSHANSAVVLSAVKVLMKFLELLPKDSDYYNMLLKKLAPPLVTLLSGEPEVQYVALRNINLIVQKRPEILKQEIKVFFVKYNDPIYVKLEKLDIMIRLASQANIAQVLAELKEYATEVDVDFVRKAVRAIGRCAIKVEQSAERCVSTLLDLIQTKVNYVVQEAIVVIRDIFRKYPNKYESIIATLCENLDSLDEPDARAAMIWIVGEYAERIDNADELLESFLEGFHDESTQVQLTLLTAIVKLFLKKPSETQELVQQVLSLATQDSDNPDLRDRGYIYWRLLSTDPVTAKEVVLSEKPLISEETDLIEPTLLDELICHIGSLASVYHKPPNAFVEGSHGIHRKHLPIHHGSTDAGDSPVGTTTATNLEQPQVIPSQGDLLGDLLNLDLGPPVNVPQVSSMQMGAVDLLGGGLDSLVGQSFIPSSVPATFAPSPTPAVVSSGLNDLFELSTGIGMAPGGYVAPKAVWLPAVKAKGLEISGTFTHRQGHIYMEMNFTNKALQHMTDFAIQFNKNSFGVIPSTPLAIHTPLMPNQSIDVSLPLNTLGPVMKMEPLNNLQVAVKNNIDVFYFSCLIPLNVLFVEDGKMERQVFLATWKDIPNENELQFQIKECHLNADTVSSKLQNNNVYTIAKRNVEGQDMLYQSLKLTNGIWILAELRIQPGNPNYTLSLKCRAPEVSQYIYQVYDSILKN

[12] = cytosolic pH regulators acting via V-ATPase – S. cerevisiae, pHLuorin, HTS validation (AID 504600); conditions: V-ATPase proton transport, at 10 µM, stronger effect = higher value;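 also: plate controls were DMSO for no effect and reference compound for full effect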
[13] = test system: anti-desmoglein-3 scFv antibody binding to human DSG3; assay: blockers of pathogenic pemphigus antibody–desmoglein-3 binding – biochemical, validation compound set, bead-based, flow cytometry, pilot screen (AID 588368;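 active = binding below the plate cutoff, the plate median minus 3 SD, with a reading above zero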;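 also: signal is the median channel fluorescence of bead-bound GFP antibody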); conditions: Protein G beads, DSG3-Fc, scFv-GFP binding, at 10 µM, stronger effect = lower value
[14] = Nile Red efflux blockade in pump-expressing yeast – validation compound set, multiplex, phenotypic, pilot screen (AID 588506;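 active = efflux inhibition above 0.42, the validation set average plus 4 SD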;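 also: Nile Red retained in cells so higher fluorescence means more efflux inhibition; 0 = negative control wells and 1 = enniatin B 25 µM full block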); conditions: S. cerevisiae pump-expressing triplex, Nile Red efflux flow cytometry; at 10 µM; stronger effect = higher value; the pumps come from Candida albicans
[15] = target: ATP-binding cassette sub-family B member 6 (Homo sapiens) (UniProt Q9NP58); assay: blockers of ABCB6-driven porphyrin uptake – K562-ABCB6 cells, flow cytometry, validation set, pilot screen (AID 588550;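 active = inhibition above the screen-wide mean plus 3 SD, about 51%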;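 also: 0% = DMSO wells and 100% = benzethonium chloride 70 µM positive control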); conditions: K562-ABCB6 porphyrin accumulation, 1 h, at 10 µM, stronger effect = higher value
Chain of ATP-binding cassette sub-family B member 6 (Homo sapiens) (Q9NP58 whole entry, looked up): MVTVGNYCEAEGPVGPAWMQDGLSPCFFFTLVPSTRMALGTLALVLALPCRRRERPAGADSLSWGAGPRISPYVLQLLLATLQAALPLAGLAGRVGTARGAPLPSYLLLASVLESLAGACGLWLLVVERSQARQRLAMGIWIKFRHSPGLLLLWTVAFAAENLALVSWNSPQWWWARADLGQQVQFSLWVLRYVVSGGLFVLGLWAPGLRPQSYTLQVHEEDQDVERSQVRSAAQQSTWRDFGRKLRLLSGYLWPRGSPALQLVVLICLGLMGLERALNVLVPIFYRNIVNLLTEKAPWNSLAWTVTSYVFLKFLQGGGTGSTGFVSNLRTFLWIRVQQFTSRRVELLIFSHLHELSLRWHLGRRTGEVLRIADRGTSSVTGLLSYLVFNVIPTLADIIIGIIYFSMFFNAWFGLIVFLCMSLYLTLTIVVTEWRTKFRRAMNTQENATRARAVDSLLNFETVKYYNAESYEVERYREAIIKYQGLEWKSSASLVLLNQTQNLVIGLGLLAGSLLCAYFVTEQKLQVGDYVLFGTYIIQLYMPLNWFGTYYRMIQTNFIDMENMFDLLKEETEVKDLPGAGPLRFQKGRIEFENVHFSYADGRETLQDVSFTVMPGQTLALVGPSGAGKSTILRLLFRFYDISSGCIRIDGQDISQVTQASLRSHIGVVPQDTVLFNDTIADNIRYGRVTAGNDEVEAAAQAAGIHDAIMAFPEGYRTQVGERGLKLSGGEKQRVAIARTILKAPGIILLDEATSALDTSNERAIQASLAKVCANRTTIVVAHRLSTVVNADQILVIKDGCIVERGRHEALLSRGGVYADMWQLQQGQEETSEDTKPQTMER

[16] = AML differentiation inducers, ER-HoxA9 marrow cells – cell-based, GFP/MAC1 double positive, flow cytometry, validation set, primary screen (AID 588685;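 active = differentiation response of at least 50%, scaled between solvent and reference control, from cells with both markers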;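 also: compound exposure lasts four days before antibody staining and flow analysis; 0% = DMSO wells and 100% = 5 µM fulvestrant positive control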); conditions: stronger effect = higher value, normalized: vehicle 0, fulvestrant 100
[17] = measured here: daughter cell gate
[18] = measured here: mother cell gate

Which results are given for `Cc1ccc(/C=C2/C(=O)ON=C2c2ccccc2)o1`?
GFP response vs DMSO [1]: 90.4% (inactive); GFP response vs DMSO [1, 17]: 87.7%; GFP response vs DMSO [1, 18]: 82.8%; GFP response relative to DMSO [2]: 250% (active); GFP response relative to DMSO ([2]; measured here: mother cell gate response): 219%; GFP response vs DMSO [3]: 129% (inactive); GFP response, % of DMSO [4]: 88.4% (inactive); GFP response, % of DMSO [5]: 92.1% (inactive); GFP response, % of DMSO [5, 17]: 90.9%; GFP response, % of DMSO [5, 18]: 77%

With `CCCc1nn(C)c2c1C(c1cccnc1)C(C#N)=C(N)O2` (stereo unspecified) as the compound, how does the GFP response vs DMSO [1] read?
The GFP response vs DMSO was 101% (inactive).

And the GFP response vs DMSO [1, 17]?
The GFP response vs DMSO was 106%.

And the GFP response relative to DMSO [2]?
Its GFP response relative to DMSO is 97.4% (inactive).

What about the GFP response vs DMSO [3] of the same compound?
The GFP response vs DMSO was 97.8% (inactive).

What about the GFP response, % of DMSO [4] of the same compound?
The GFP response, % of DMSO was 98.3% (inactive).

And the GFP response, % of DMSO [5]?
Its GFP response, % of DMSO is 111% (inactive).

For `CCN(CC)C(=S)SSC(=S)N(CC)CC`, which double positive events [6] is on record?
Its double positive events is 59.7%.

What about the vesicle binding response [6] of the same compound?
Its vesicle binding response is 164% (inactive).

What about the inhibition [7] of the same compound?
Its inhibition is 27.8% (inactive).

What about the superoxide response (% of plate) [8] of the same compound?
Its superoxide response (% of plate) is 109% (inactive).

What about the aptamer binding inhibition [9] of the same compound?
The aptamer binding inhibition was 4% (inactive).

What about the response [10] of the same compound?
The response was 14.2% (inactive).

What about the inhibition [11] of the same compound?
The inhibition was 3.89% (inactive).

And the response [12]?
The response was -29.5% (inactive).

And the binding (% of control) [13]?
The binding (% of control) was 100% (inactive).

And the efflux inhibition (fraction of control) [14]?
The efflux inhibition (fraction of control) was -0.13 (inactive).

What about the inhibition [15] of the same compound?
Its inhibition is 4% (inactive).

And the differentiation response [16]?
The differentiation response was -0.06% (inactive).

Which double positive events [6] does the source give for `CC1(C)CC(=O)C(C2(O)C(=O)Nc3ccccc32)CO1` (stereo unspecified) here?
The double positive events was 69%.

And the vesicle binding response [6]?
The vesicle binding response was 183% (inactive).

What about the inhibition [7] of the same compound?
Its inhibition is 11.7% (inactive).

And the superoxide response (% of plate) [8]?
The superoxide response (% of plate) was 92.3% (inactive).

What about the aptamer binding inhibition [9] of the same compound?
Its aptamer binding inhibition is 3% (inactive).

What about the response [10] of the same compound?
The response was 7.56% (inactive).

What about the inhibition [11] of the same compound?
The inhibition was 0.15% (inactive).

And the response [12]?
The response was 2.36% (inactive).

What about the binding (% of control) [13] of the same compound?
Its binding (% of control) is 105% (inactive).

What about the efflux inhibition (fraction of control) [14] of the same compound?
The efflux inhibition (fraction of control) was 0.12 (inactive).

And the inhibition [15]?
Its inhibition is 12% (inactive).

And the differentiation response [16]?
The differentiation response was -16.8% (inactive).

Which double positive events [6] does the source give for `O=c1c2ccccc2nc2n1-c1ccccc1CCC2` here?
The double positive events was 64.2%.

And the vesicle binding response [6]?
The vesicle binding response was 201% (inactive).

What about the inhibition [7] of the same compound?
The inhibition was 13% (inactive).

What about the superoxide response (% of plate) [8] of the same compound?
The superoxide response (% of plate) was 96.9% (inactive).

What about the aptamer binding inhibition [9] of the same compound?
Its aptamer binding inhibition is 1% (inactive).

What about the response [10] of the same compound?
Its response is -9.83% (inactive).

And the inhibition [11]?
Its inhibition is -5.56% (inactive).

And the response [12]?
The response was 0.74% (inactive).

And the binding (% of control) [13]?
The binding (% of control) was 99.2% (inactive).

And the efflux inhibition (fraction of control) [14]?
Its efflux inhibition (fraction of control) is -0.23 (inactive).

And the inhibition [15]?
The inhibition was 0% (inactive).

And the differentiation response [16]?
Its differentiation response is 1.22% (inactive).

Which double positive events [6] does the source give for `O=c1[nH]cnc2c1ncn2[C@@H]1O[C@H](CO)[C@@H](O)[C@H]1O` here?
Its double positive events is 62%.

What about the vesicle binding response [6] of the same compound?
The vesicle binding response was 140% (inactive).

And the inhibition [7]?
Its inhibition is -15.6% (inactive).

And the superoxide response (% of plate) [8]?
Its superoxide response (% of plate) is 86.8% (inactive).

What about the aptamer binding inhibition [9] of the same compound?
Its aptamer binding inhibition is 2% (inactive).

What about the response [10] of the same compound?
Its response is -18% (inactive).

What about the inhibition [11] of the same compound?
Its inhibition is -10.3% (inactive).

What about the response [12] of the same compound?
Its response is -0.11% (inactive).

And the binding (% of control) [13]?
Its binding (% of control) is 106% (inactive).

And the efflux inhibition (fraction of control) [14]?
Its efflux inhibition (fraction of control) is 0.12 (inactive).

What about the inhibition [15] of the same compound?
The inhibition was 5% (inactive).

What about the differentiation response [16] of the same compound?
Its differentiation response is -7.94% (inactive).

Which double positive events [6] does the source give for `CC1/C(=C\c2ccc(Cl)cc2)C(=O)C2CC1C2(C)C` (stereo unspecified) here?
The double positive events was 60.1%.

And the vesicle binding response [6]?
Its vesicle binding response is 168% (inactive).

What about the inhibition [7] of the same compound?
Its inhibition is -3.16% (inactive).

And the superoxide response (% of plate) [8]?
Its superoxide response (% of plate) is 94.9% (inactive).

What about the aptamer binding inhibition [9] of the same compound?
Its aptamer binding inhibition is 2% (inactive).

What about the response [10] of the same compound?
Its response is -15.2% (inactive).

And the inhibition [11]?
The inhibition was -1.54% (inactive).

And the response [12]?
The response was 0.95% (inactive).

And the binding (% of control) [13]?
The binding (% of control) was 99.9% (inactive).

What about the efflux inhibition (fraction of control) [14] of the same compound?
The efflux inhibition (fraction of control) was 0.05 (inactive).

And the inhibition [15]?
The inhibition was 9% (inactive).

What about the differentiation response [16] of the same compound?
Its differentiation response is -5.6% (inactive).
